About 1,500 (65%) of roughly 2,300 compounds were called active. So high a share suggests a set chosen from earlier hits. The list shows a part of the results. Measured potencies and affinities stand elsewhere. Values without a mark were called inactive. The rule behind the calls is not given here.
assay: replicating M. tuberculosis growth inhibition, dose response, non-replicating M. tuberculosis project, H37Rv (AID 492952); settings: series mostly up to 50 µM; inhibition: at the top concentration;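 note: Mycobacterium tuberculosis grown in culture; growth inhibition read after a week of incubation; 0% = bacteria alone untreated and 100% = bacteria with high antibiotic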

SMILES	inhibition
CN1C(=O)CC(Sc2ccccc2C(=O)O)C1=O (stereo not given)	-2.37%
CC(C)=CC1C(C(=O)Nc2ccc(Br)cn2)C1(C)C (stereo not given)	8.89%
C/C(=C\C(=O)c1ccc(Br)cc1)NNC(=O)c1ccccc1	20.2%
Cn1[nH]c(-c2ccccc2)c(/C=N/O)c1=O	3.15%
CCOc1ccc(NC(=O)Cn2sc3nc(C)cc(C)c3c2=O)cc1	-4.28%
COc1ccc(C(O)CNc2ccc(C)cc2)cc1 (stereo not given)	-0.87%
CCOc1ccc(NCC(=O)c2ccc(C)cc2)cc1	11.1%
O=C1CCC(=O)N1CNc1ccc(Oc2ccccc2)cc1	-6.19%
CCOC(=O)CCSc1n[nH]c(=S)s1	0.83%
CC(=O)N1CCN(C(=O)CC2OC(=O)c3ccccc32)CC1 (stereo not given)	-6.89%
CCn1ccc(C(=O)Nc2cccc(Cl)c2)n1	-3.96%
O=C(COc1ccccc1)Nc1ccc(Cl)cn1	4%
O=C(COc1ccc(Br)cc1)N/N=C1/SCC(=O)N1Cc1ccco1	0.21%
COc1ccc(CC(=O)OCC(=O)Nc2ccc(Br)cc2)cc1	-4.73%
COc1ccccc1C(=O)OCC(=O)Nc1ccc(Cl)cn1	6.92%
O=C(COC(=O)CC1CCCC1)Nc1ccc(Cl)cn1	0.61%
O=C(O)c1ccc(NCc2ccc(Br)cc2)cc1	1.94%
Cc1ccc(OCC(=O)Nc2ccc([N+](=O)[O-])cc2)cc1	4.13%
O=C(CCC1CCCC1)Nc1ccc(Br)cn1	-6.11%
O=C(OCC#CCSc1nnc(-c2ccncc2)o1)c1cccs1	8.48%

SMILES	inhibition
OC(C#CCN1CCOCC1)c1cccs1 (stereo not given)	17.4%
O=C(NCc1cccs1)c1ccc([N+](=O)[O-])cc1	17.9%
Nc1ccc(C(=O)N/N=C\C=C\c2ccc([N+](=O)[O-])cc2)cc1	-1.89%
CCOC(=O)c1csc(NC(=O)COc2ccc(Cl)cc2Cl)n1	2.42%
O=C(N/N=C/c1cc(Br)ccc1O)c1ccccc1Cl	-1.46%
Cc1cc(Cl)ccc1N(CC(=O)NCc1ccccc1)S(C)(=O)=O	2.63%
O=C(NCc1ccc(Cl)cc1)c1n[nH]c([N+](=O)[O-])c1Cl	-6.89%
O=C1NC(Cc2c[nH]c3ccccc23)C(=O)N1CCOc1ccccc1 (stereo not given)	-4.22%
COC(=O)COc1ccc(S(=O)(=O)NCc2ccc3c(c2)OCO3)cc1	14%
Fc1ccc(-c2nnc(CSc3nnc(-c4cccs4)o3)o2)cc1	8.56%
c1ccc(-c2nnc(SCc3cn4ccsc4n3)o2)cc1	0.98%
CCn1cc(C(=O)NC(C)C23CC4CC(CC(C4)C2)C3)cn1 (stereo not given)	-7.28%
CCOC(=O)Nc1ccc2c(c1)N(C(=O)CCCl)c1ccccc1[S@]2=O	13.7%
CN(C)CCC(=O)N1c2ccccc2Sc2ccc(Cl)cc21	2.62%
CCOc1ccccc1OC(=O)c1cc2ccccc2oc1=O	27.5%
O=Cc1coc2ccc3ccccc3c2c1=O	0.34%
Cc1ccc(C)c(NC(=O)COC(=O)c2cc3ccccc3oc2=O)c1	6.08%
CC1(c2nnc(Cc3ccccc3)o2)CC(c2ccccc2[N+](=O)[O-])=NO1 (stereo not given)	3.65%
C/C(=N\O)c1cc(Cl)ccc1O	0.24%
CC(C)=CCN1CCN(Cc2cn(C(C)C)c3ccccc23)CC1CCO (stereo not given)	5.98%

SMILES	inhibition
O=[N+]([O-])c1ccc(N2CCCCCC2)c2nonc12	10.1%
CCOc1ccc(-c2ccc(C=O)o2)c([N+](=O)[O-])c1	-3.32%
CC(C)N1CCc2c(sc(NC(=O)CCS(=O)(=O)c3ccccc3)c2C#N)C1	-6.18%
CSC1=NSC2=NC(=O)/C(=C\c3cccs3)C(=N)N12	0.71%
N=C1/C(=C\c2coc3ccccc3c2=O)C(=O)N=C2SC=CN12	3.33%
COc1ccc(C(=O)CC(=O)C(=O)NCCc2cccc(C)c2)cc1	8.12%
O=C(CCSc1ccc(Cl)cc1)Nc1cccnc1	0.63%
c1cncc(-c2noc(CC3CCCCC3)n2)c1	-0.36%
CC[n+]1c(/C=C(\C)Nc2ccccc2)sc2ccccc21	10.4%
Cc1nnc(C)n1/N=C/c1cc(Br)cc(Br)c1O	-2.48%
COc1cc(C2C3=C(CC(C)(C)CC3=O)OC(N)=C2[N+](=O)[O-])ccc1O (stereo not given)	3.24%
CCOC(=O)CC(NS(=O)(=O)Cc1ccccc1)c1ccc(C)cc1 (stereo not given)	1.94%
COc1ccc(NC(=O)c2nc3ccccc3s2)cc1	-0.19%
COc1cccc(NC(=O)c2ccc(C(=O)c3ccccc3)o2)c1	-2.29%
CCOc1ccc(NC(=O)c2nnn(CC(=O)Nc3ccccc3OC)c2N)cc1	2.2%
O=S(=O)(c1ccc(OCC2CO2)cc1)c1ccc(OCC2CO2)cc1 (stereo not given)	-2.76%
COC(=O)COc1ccc(S(=O)(=O)N2CCN(c3ccccc3F)CC2)cc1	4.73%
Cc1ccc(CC(=O)N2CCN(c3ccc([N+](=O)[O-])cc3)CC2)cc1	-1.43%
O=C(Nc1ccc(N2CCN(C(=O)c3ccco3)CC2)c(Cl)c1)c1cccs1	0.19%
O=C(c1cccs1)N1CCN(c2ccc(Cl)cc2)CC1	1.37%

From PubChem BioAssay AID492952 (Southern Research Specialized Biocontainment Screening …, 2010)
